# Whole data set: some 33,000 sequences, median “e-score” near -0.038, cut for the highest 2% near 0.33. Many of the other results were omitted from the sample, so the highest values are more common in it than they were.
# Biological target: T1, GST-Rok-C97-191 (Bacillus subtilis subsp. subtilis str. …, UniProt O34857 97-191)
# T1 sequence: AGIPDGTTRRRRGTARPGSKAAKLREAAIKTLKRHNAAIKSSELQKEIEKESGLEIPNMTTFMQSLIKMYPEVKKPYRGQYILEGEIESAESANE
# Assay: protein binding microarray; Rok is a gene silencer of Bacillus subtilis; high values mean tight binding
# Conditions: protein: recombinant; tags: GST (pTH5325, pDEST15-Magic modified); dsDNA, one strand shown
# In short: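 Every oligonucleotide joins a 25-mer constant primer to a 35-mer variable part drawn from a de Bruijn sequence of order 10, so each non-palindromic 8-mer appears at least 32 times and each palindromic 8-mer 16 times. The preference for every 8-mer is reported as a unitless, rank-based enrichment score (E-score). This score spans 0.5 for the most favored 8-mer to −0.5 for the most disfavored.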
row,Sequence,binding signal [E-score]
1,ACTACTAG,0.361
2,CAAGACTA,0.186
3,CGTTCTAG,0.22
4,TATGTACA,0.345
5,CACTAAAA,0.299
6,GCTATCTA,0.333
7,ACTTCTAC,0.231
8,TGCCTGAA,-0.0885
9,GGAAGTCA,-0.092
10,GAAATTCA,0.106
11,AAATATAC,0.401
12,AACATATC,0.233
13,TTAAAAAA,-0.0566
14,AAGCGGAC,-0.0303
15,GGACGTCC,-0.0863
16,GAGCTACA,0.151
17,GCTGTTTA,0.0646
18,AGCGGTAT,0.237
19,ATATATTG,0.419
20,GAATTATA,0.24
21,CAAGTACA,0.151
22,CATTACTA,0.32
23,ACTCTACT,0.273
24,ATTTAATG,0.105
25,TGTATTAA,0.294

row,Sequence,binding signal [E-score]
1,ATTGGTAA,0.258
2,TAGTTTAA,0.345
3,AACTACTA,0.465
4,ATCGCCGC,-0.0266
5,CTAGTTCA,0.0257
6,AAATAGAG,-0.0395
7,TAACAATA,0.292
8,TAAATCAA,0.178
9,ATTTCTAC,0.353
10,AATATGTA,0.375
11,CAATTTAA,0.0656
12,ATGGTAGC,0.35
13,CTCTATAC,0.143
14,AGGTTCAG,0.0249
15,CACAATGA,0.00707
16,GGTAGACC,-0.0686
17,GAATAATA,0.349
18,GATATAAA,0.34
19,ATAGTAAT,0.396
20,GAATCGCC,0.00133
21,CAGCTCCA,-0.0439
22,CCAGAAAG,-0.066
23,AACTAACG,0.263
24,ACAACTTG,0.173
25,GGCAAAGA,-0.188

row,Sequence,binding signal [E-score]
1,GCTACTCA,0.0267
2,AGCGGCCG,-0.112
3,AATTATAA,0.274
4,AATGTACA,0.34
5,CAAACTAC,0.446
6,CTAGTTAA,0.327
7,CAACCCTG,-0.104
8,ACGCCTTA,0.073
9,AATTTCAG,0.153
10,ATATAGAC,-0.00572
11,CCGTAGCA,0.075
12,GCACTACC,0.0373
13,TATATTGA,0.288
14,ACGTTGAT,0.0039
15,TAGATACA,0.329
16,AACTAGCC,0.107
17,ATGCGGCG,-0.186
18,AGACGTGC,-0.045
19,CTAGTATA,0.37
20,AAGTTGCA,0.0502
21,TATGACGA,0.0683
22,ATGTAGTC,0.156
23,GTCAGAAA,0.0136
24,TTATATAA,0.384
25,GCTAGTTA,0.284

row,Sequence,binding signal [E-score]
1,TCCCTAAA,-0.186
2,GGCGAAGA,-0.0389
3,AAGTAGTC,0.226
4,CAAAGGAG,-0.156
5,ATAGTGTA,0.346
6,ATATTATC,0.245
7,GAATGTAA,0.173
8,CTATTCTA,0.287
9,ATCCGTCC,-0.186
10,CTATCTAC,0.433
11,CGTAGTTA,0.199
12,GCGACCCA,0.134
13,CGTAGTAG,0.223
14,CTATTGTC,-0.0498
15,ATACTATG,0.254
16,TAGTAGCA,0.316
17,ACTAGTCG,0.181
18,GAAATTAA,0.278
19,TCATGGAA,-0.0558
20,TCCTAAAA,0.103
21,ACAGTTGA,0.152
22,ATCTAGGC,0.0159
23,AAAGTACC,0.291
24,TGAGGCAA,-0.148
25,CATGTCAA,-0.0291

row,Sequence,binding signal [E-score]
1,GAGATATC,0.182
2,ACCAGTAG,0.259
3,TAATATTA,0.287
4,ACAGGCGG,-0.187
5,TAAAACTA,0.334
6,TAATTATA,0.386
7,CCAACTAA,0.16
8,ACTATCTC,0.263
9,AGTGCCGC,-0.0284
10,TTCTACAA,0.362
11,AGCGTTTG,0.0655
12,CTAAGTTA,0.291
13,TTAGTAAA,0.21
14,CTGTAATC,0.13
15,ATACTAGA,0.305
16,ATGGTATA,0.353
17,CCTAATTA,0.28
18,ACATTGCA,0.0494
19,CTATATAG,0.413
20,ACGGCCAG,-0.104
21,AATTACCC,0.185
22,CCACAATA,0.2
23,CAAATACC,0.114
24,CGTTCCGA,-0.149
25,GCAATCTA,0.307

row,Sequence,binding signal [E-score]
1,ATCTTCAT,0.204
2,AGGAAGGA,-0.123
3,AAGTAATA,0.29
4,ATGATACG,0.141
5,CCAACTCG,-0.0471
6,CATACTAC,0.284
7,AAAATGTA,0.316
8,TACTGCTA,0.334
9,ATATACAT,0.288
10,AAGCTACC,0.362
11,ACTAGATC,0.335
12,CGCGGTAG,0.00539
13,AAAGTTAG,0.156
14,AGGACTAG,-0.0267
15,CCATGCTA,0.153
16,TACCTATA,0.375
17,CTGTATAA,0.215
18,CATCAGAC,-0.171
19,CAGAGAGA,-0.071
20,ATATAAAA,0.338
21,CGGTCCAG,-0.196
22,CATGGTTA,0.0882
23,ATTAATAA,0.234
24,ATGTAAAT,0.373
25,CCTGGTTA,0.0123

row,Sequence,binding signal [E-score]
1,CGTGCAGC,-0.0438
2,ATATGTAG,0.386
3,ATAGTAAG,0.278
4,CACAAGTG,-0.00102
5,AGTGGAAT,-0.0459
6,ACCTTCCG,-0.0992
7,AATATTAT,0.21
8,GTTATACA,0.253
9,AACTAGTT,0.439
10,ATCGAGGC,-0.159
11,CACGGAAG,0.00148
12,TCTACTAA,0.342
13,AAGAGAGC,-0.136
14,AGCTCGTC,-0.149
15,CAGGTCAA,-0.108
16,CTACTTTA,0.337
17,AGTCTACA,0.0463
18,GGTATAGA,0.221
19,CTACTAAA,0.379
20,CTATAAAC,0.291
21,CAAGTATA,0.251
22,GCTATCCA,0.0235
23,GTTAGTTA,0.325
24,GAAGTATA,0.164
25,AGTAACTG,0.124

row,Sequence,binding signal [E-score]
1,CATGGAAC,-0.0493
2,CCCGCTCC,-0.108
3,CAGTACTA,0.264
4,CAGCCCAG,-0.136
5,CAACGGTA,0.207
6,ATGACCCA,-0.129
7,CCTCGCTC,-0.125
8,ATTTTCCC,-0.00582
9,GATAAGCA,0.0731
10,AACTAACA,0.126
11,AATAAGAC,0.0721
12,AGTAGTTA,0.424
13,CTTCGAAC,-0.152
14,ACTAACTA,0.367
15,CGAGTGTC,-0.0337
16,CCTAATCC,0.0562
17,CTAATAGA,0.252
18,CAATAGTG,0.236
19,CAAATGGC,0.0931
20,ATAAATAT,0.369
21,ACATGCTA,0.33
22,CGTAAATA,0.254
23,AAATGCCC,0.00515
24,ATTACCTG,0.0992
25,CTTATACA,0.263

row,Sequence,binding signal [E-score]
1,GATTTCAA,0.0221
2,ATCCTGTA,0.176
3,CAGAAATA,0.254
4,ATACTAGC,0.288
5,CACTAACG,-0.157
6,GTACAGTA,0.283
7,CTAGTTGC,0.23
8,AGCATAAT,0.369
9,GCTTACAC,-0.028
10,GAGTGAAC,0.0307
11,AACCAAAA,0.0375
12,GTAAACGA,-0.119
13,GTACTATA,0.436
14,CGAATCTA,0.256
15,CATACTAA,0.0976
16,ATGATAGA,0.36
17,AGATAGAG,0.128
18,GTAGAAAA,0.384
19,CGAAGGAG,-0.0169
20,ACTCAGGC,-0.123
21,CCCATTAC,-0.0975
22,CAAATGTA,0.269
23,ACTACCAC,0.383
24,ACTAGTAG,0.404
25,AGGTAATA,0.328

row,Sequence,binding signal [E-score]
1,ATATAGTC,0.225
2,CTGAAAAG,0.0606
3,AGAATGCG,0.105
4,TAAAGTCA,-0.0164
5,ATAAACTG,0.199
6,AATACTCT,0.131
7,ATAATACC,0.197
8,CACATCTA,0.151
9,GTGTTACA,0.168
10,GTCTATTA,0.0713
11,AAATTTAC,0.38
12,AAGATAAC,0.131
13,AGTAGAGA,0.206
14,AACGTGGA,0.103
15,AACATCCT,0.0847
16,GGAACTAC,0.254
17,ATAGTTCC,0.143
18,ACATAGAT,0.33
19,GAATCTAA,0.188
20,AGGTAGAA,0.433
21,CGGTGCAG,-0.0983
22,AGCTAATC,0.102
23,CTCTATTC,-0.103
24,AAACTAAG,0.251
25,AAGGAGCG,-0.2

row,Sequence,binding signal [E-score]
1,AAATAGTT,0.406
2,CACTACGA,0.123
3,AACTACTT,0.392
4,AATGTACG,0.155
5,CTGGGAAA,-0.136
6,TATATATA,0.454
7,TATTTACA,0.235
8,GTTTTCAA,-0.105
9,CAGTGTAC,0.0867
10,ATATTGTG,0.214
11,ATACTATA,0.365
12,ATAATGTG,0.167
13,ACTTAAGA,-0.12
14,TCTGGGAA,0.0446
15,GAAATGTA,0.329
16,AATTTCTG,0.128
17,CTAGTAAA,0.289
18,CATCTACC,0.222
19,ACTACGAT,0.362
20,CCAAGTTC,-0.0242
21,CATATTGC,0.0992
22,CATATAAA,0.138
23,ACAAGGAG,-0.167
24,AATATGTC,0.135
25,ATATTTTA,0.384

row,Sequence,binding signal [E-score]
1,CATTATAC,0.177
2,GCTACCAC,0.0411
3,AGTAAATA,0.425
4,CCATGTAC,0.185
5,ACTCGTAC,0.0277
6,GCGTCCGA,-0.026
7,AAAGTAGG,0.262
8,GACTAGGA,-0.0139
9,AAGCTACT,0.195
10,ACCTAACT,0.128
11,ACATATAG,0.206
12,AATACTCG,0.0344
13,AAACAGTC,-0.0408
14,AAATACGT,0.343
15,GACTTATA,0.279
16,CTATCGTA,0.357
17,CGTTTCTC,-0.0794
18,ATAGTTAG,0.35
19,GAGAACGA,-0.104
20,ATCAAAAT,0.231
21,ACCCATGC,-0.182
22,CAACTATA,0.277
23,AGTTTGTA,0.367
24,TCTAGAAA,0.205
25,CTAAAAAA,0.168

row,Sequence,binding signal [E-score]
1,ACCCACGT,-0.188
2,GCTAACCA,-0.102
3,AACCGGTT,0.0733
4,CTGCTACC,-0.0872
5,AGTAGTAC,0.356
6,ACAATATA,0.354
7,AAAGATTA,0.212
8,CTATGAGC,-0.0781
9,ATTATTCA,0.199
10,AATATACC,0.353
11,GAATGCAA,-0.0262
12,CTTATTTA,0.184
13,AAATACTG,0.283
14,AAATGCTT,-0.000293
15,GATCCAAC,-0.164
16,TACGACAA,0.151
17,AAGTACAC,0.275
18,GAATAAGA,0.0835
19,GAAGTACA,0.237
20,AGAGTGCG,-0.139
21,GCGATGCC,-0.131
22,CATATGTA,0.36
23,CACGGGCA,-0.13
24,ATAAATAC,0.287
25,AGTAAATC,0.215

row,Sequence,binding signal [E-score]
1,ATTTTACG,0.268
2,ACGTAAGT,-0.0408
3,ACTATATG,0.283
4,CCGACGTA,-0.0042
5,AAGTAGAA,0.363
6,ACTTCCGG,-0.139
7,AAGTAAAG,0.104
8,AAGCTACG,0.0766
9,ACGCGGGA,-0.0896
10,GCATAACC,0.0668
11,ACGTGGCA,-0.0377
12,ATAGTACA,0.347
13,AGAGGCAA,-0.195
14,CGATCTAC,0.335
15,CATTCTAC,0.384
16,CTTACCAA,0.0678
17,AATTCACG,0.127
18,ACATTACT,0.263
19,CAGCTCGG,-0.0345
